Experimental data: PubChem BioAssay AID651768 (National Center for Advancing Translational Sciences (NCATS), 2012)
Among all 360,000 compounds or so, about 1,700 (0.47%) were called active. Another 2% or so got no clear call; they are omitted. The sample as a whole holds a higher share of actives than the screen did. Values without a mark were called inactive. Calls come from the whole dose curve; as a rule, active = well fitted inhibition curve with a large enough effect; inconclusive = small, poorly fitted or top-dose-only effect; inactive = no such curve, though single readings can be large or run the other way.

Molecular target: Bifunctional 3'-5' exonuclease/ATP-dependent helicase WRN (Homo sapiens) (UniProt Q14191)
Test: qHTS for Inhibitors of WRN Helicase; note: nearly all actives have a fitted effect of over 55% in size
Conditions: WRN helicase unwinding, fluorescent forked duplex, kinetic; series mostly up to 114 µM; activity change, negative = inhibition: at the top concentration
Outline: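 Kinetic fluorescence helicase assay: unwinding of a quenched forked DNA duplex (100 nM final) with 2 mM ATP final raises red fluorescence (525/598 nm). Compounds sat 15 min at room temperature with 20 nM WRN beforehand.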
% is set by controls: 0 for no effect and ±100 for the full control effect; potency is the fitted concentration of half-maximal effect.

Sequence of Bifunctional 3'-5' exonuclease/ATP-dependent helicase WRN (Homo sapiens) (Q14191 whole entry, looked up): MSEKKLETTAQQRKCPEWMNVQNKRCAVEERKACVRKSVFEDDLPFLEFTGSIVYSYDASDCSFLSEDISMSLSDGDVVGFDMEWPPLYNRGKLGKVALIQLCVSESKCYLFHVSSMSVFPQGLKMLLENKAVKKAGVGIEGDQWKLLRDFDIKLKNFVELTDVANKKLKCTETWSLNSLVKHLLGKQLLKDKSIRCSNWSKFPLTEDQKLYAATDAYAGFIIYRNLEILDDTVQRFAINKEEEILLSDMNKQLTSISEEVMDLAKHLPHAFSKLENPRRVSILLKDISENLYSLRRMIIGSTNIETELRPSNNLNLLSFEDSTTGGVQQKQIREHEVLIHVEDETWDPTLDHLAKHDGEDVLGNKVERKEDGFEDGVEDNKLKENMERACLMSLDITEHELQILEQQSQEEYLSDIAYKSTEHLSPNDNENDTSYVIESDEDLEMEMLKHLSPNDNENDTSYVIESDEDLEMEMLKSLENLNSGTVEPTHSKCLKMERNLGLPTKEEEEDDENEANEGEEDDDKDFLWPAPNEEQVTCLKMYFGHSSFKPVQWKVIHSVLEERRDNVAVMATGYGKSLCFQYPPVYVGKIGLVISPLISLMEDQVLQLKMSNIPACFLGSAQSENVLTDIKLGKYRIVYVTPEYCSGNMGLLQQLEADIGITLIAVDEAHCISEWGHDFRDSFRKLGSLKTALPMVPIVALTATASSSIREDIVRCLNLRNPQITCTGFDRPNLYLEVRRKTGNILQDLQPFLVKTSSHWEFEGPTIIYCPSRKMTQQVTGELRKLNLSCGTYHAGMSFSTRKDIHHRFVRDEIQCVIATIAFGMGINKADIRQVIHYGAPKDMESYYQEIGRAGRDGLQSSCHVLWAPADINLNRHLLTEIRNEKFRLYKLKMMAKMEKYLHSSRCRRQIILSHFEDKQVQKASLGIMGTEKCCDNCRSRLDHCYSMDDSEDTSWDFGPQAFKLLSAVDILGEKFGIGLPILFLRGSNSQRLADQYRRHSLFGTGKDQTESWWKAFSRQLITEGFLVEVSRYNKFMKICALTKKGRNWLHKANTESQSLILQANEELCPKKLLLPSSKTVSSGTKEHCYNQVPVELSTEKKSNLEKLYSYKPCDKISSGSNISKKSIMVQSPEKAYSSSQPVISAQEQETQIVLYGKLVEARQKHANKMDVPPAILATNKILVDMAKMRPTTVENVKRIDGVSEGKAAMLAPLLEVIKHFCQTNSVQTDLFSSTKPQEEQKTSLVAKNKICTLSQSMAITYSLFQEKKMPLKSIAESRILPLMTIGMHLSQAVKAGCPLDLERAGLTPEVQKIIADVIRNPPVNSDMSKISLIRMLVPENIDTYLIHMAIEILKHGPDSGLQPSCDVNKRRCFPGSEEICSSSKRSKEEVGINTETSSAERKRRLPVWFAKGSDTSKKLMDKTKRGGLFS

Row | SMILES | activity change, negative = inhibition | Potency
1 | CCOc1ccc(OCC)c(NC(=O)CCS(=O)(=O)c2ccc(C)cc2)c1 | -5.18% | –
2 | O=C(Cn1nnc2ccccc2c1=O)NCc1ccc(Cl)cc1 | 7.75% | –
3 | Cc1cc(C)n(CC(O)COc2ccc(C(C)(C)C)cc2)n1 (configuration not stated) | 2.02% [at 11.6 µM] | –
4 | CC(C)C[C@H]1CN([C@@H](Cc2ccccc2)CN2CCC[C@@H]2CN2C(=O)C(=O)NC[C@@H]2Cc2ccc(O)cc2)C(=O)C(=O)N1CCc1ccccc1 | -7.43% | –
5 | CCN1CCC2(CC1)N=C(c1ccc(F)cc1)C(=S)N2C(=O)c1ccc(C)cc1 | -10.9% | –
6 | COc1ccc(/C=C2/C(=O)N(c3ccccc3)N=C2C)c(OC)c1 | -30.6% [at 11.6 µM] | –
7 | CCc1ccc2nc3sc(C(=O)Nc4nnc(CC)s4)c(N)c3cc2c1 | – | 22.4 µM (active)
8 | COc1cc(/C=C2/SC(=S)N(Cc3ccccc3)C2=O)cc(OC)c1O | – | 10 µM (active)
9 | Cc1ccccc1-n1nc(C)c2c1N=C1C(Cl)=CC(Cl)=CN1C2c1ccc(C(=O)O)cc1 (configuration not stated) | -9.87% | –
10 | C=CC(=O)Nc1ccc(Nc2ccnc(Nc3ccc(N4CCN(C)CC4)cc3)n2)cc1 | – | 50.1 µM (active)
11 | COc1cccc2c1C(=O)c1c(O)c3c(c(O)c1C2=O)CC(O)(C(C)=NNC(=O)c1ccc(Cl)c(Cl)c1)CC3OC1CC(N)C(O)C(C)O1 (configuration not stated) | – | 31.6 µM (active)
12 | O=C(Nc1cccc([N+](=O)[O-])c1)N1CCc2ccccc2C1 | -7.84% | –
13 | O=C(/C=C/c1cccs1)NCc1cccnc1 | 1.39% | –
14 | O=C(CN1C(=O)c2cccc3cccc1c23)Nc1ccccc1 | -0.0297% [at 11.6 µM] | –
15 | COc1cc2cc(CN(CCN3CCCC3)C(=O)Nc3ccccc3Cl)c(=O)[nH]c2cc1OC | -9.47% | –
16 | CCCCCc1c(-c2ccc(OC)c(OC)c2)ncn1CCc1ccccc1OC | -2.28% | –
17 | COc1ccc2[nH]c3c(C)c4cc[n+](C)cc4c(C)c3c2c1 | – | 22.4 µM (active)
18 | C[C@H](NC(=O)c1nc[nH]c1C(=O)N[C@@H](C)C(=O)OC(C)(C)C)C(=O)OC(C)(C)C | -3.84% | –
19 | CC(=O)CSc1nc(CCc2ccccc2)c(C#N)c(=O)[nH]1 | -3.59% [at 57.1 µM] | –
20 | COc1cccc(/C=N/NC(=O)c2[nH]nc3c2CCc2ccccc2-3)c1O | – | 25.1 µM (active)
21 | COC(=O)C[C@H]1C=C[C@H](NC(=O)c2ccc(F)cc2)[C@@H](CO)O1 | -3.28% | –
22 | COC(=O)[C@]1(Cc2ccccc2)N[C@H](CN(C)S(=O)(=O)c2ccc(OC(F)(F)F)cc2)[C@@H]2C(=O)N(C)C(=O)[C@@H]21 | -3.83% | –
23 | Cn1sc(=O)c2cc(S(=O)(=O)NC3CC3)ccc21 | – | 44.7 µM (active)
24 | COc1cccc(-c2nnc(NC(=O)c3ccc(S(=O)(=O)N(CC(C)C)CC(C)C)cc3)o2)c1 | -8.88% [at 57.1 µM] | –

Row | SMILES | activity change, negative = inhibition | Potency
25 | CCOc1cnc(C(=O)NNC(=O)c2ccccc2Br)o1 | -11.3% | –
26 | COCCN1C(=O)c2oc3c(C)cc(C)cc3c(=O)c2C1c1cccc(O)c1 (configuration not stated) | -6.21% | –
27 | c1ccc(CSc2nnc(-c3ccco3)c(-c3ccco3)n2)cc1 | – | 28.2 µM (active)
28 | O=C(CCCCCn1c(=S)[nH]c2ccsc2c1=O)NC1CCCCC1 | 1.73% | –
29 | CC1=C/C(=N\OS(=O)(=O)c2ccccc2)C=CC1=O | – | 31.6 µM (active)
30 | CCOC(=O)c1sc2nc(CSCC(=O)OCc3ccc(C(=O)OC)o3)[nH]c(=O)c2c1C | -1.35% | –
31 | N#CCSc1ccccc1NC(=O)CN1C(=O)NC(CCc2ccccc2)C1=O (configuration not stated) | 25.6% | –
32 | Cc1ccnc(-n2sc3ccccc3c2=O)n1 | – | 31.6 µM (active)
33 | O=C(Nc1ccccc1C(=O)NCCCn1ccnc1)c1ccc(Cl)cc1Cl | -10.2% | –
34 | FC(F)(F)c1cccc(-c2nc3ccccc3n2C(c2ccccc2)c2nc3ccccc3[nH]2)c1 (configuration not stated) | -2.09% | –
35 | CN(C)c1nc(NN)nc(Nc2ccc(F)cc2)n1 | -7.55% | –
36 | O=C(CN1CCN(c2ccccc2F)CC1)c1ccc2c(c1)OCO2 | -4.89% | –
37 | Cc1ccnc(SC2CC(=O)N(c3ccccc3)C2=O)n1 (configuration not stated) | -4.59% | –
38 | CS(=O)(=O)N1CCCCC1c1cc(C(=O)NCc2ccccc2)no1 (configuration not stated) | -12.7% | –
39 | COc1ccc(C)cc1NC(=O)CN(C)S(=O)(=O)c1ccc2c(c1)n(C)c(=O)c(=O)n2C | 6.64% | –
40 | CCc1cc(C(c2ccccc2OC)N2CCOCC2)c(NC(=O)c2ccccc2)s1 (configuration not stated) | -6.56% | –
41 | Cc1cc(C)nc(S/C=C/C(=O)c2ccccc2)n1 | -24.2% | –
42 | CC1=CC2=NC(=O)CC(C)(C(=O)N(CC(=O)NC(C)(C)C)Cc3ccccc3)N2C=C1 (configuration not stated) | -0.725% | –
43 | O=C(COc1ccccc1Cl)Nn1cnnc1 | 1.03% | –
44 | O=C1C2C3C=CC(C4CC34)C2C(=O)N1/N=C/c1ccc(-c2ccccc2[N+](=O)[O-])o1 (configuration not stated) | -4.13% | –
45 | OC(c1ccccc1)(c1ccccc1)C1CCN(CCCOc2ccccc2)CC1 | -2.24% | –
46 | O=C(CCS(=O)(=O)c1ccc(Br)cc1)NCCc1ccc(Cl)cc1 | -8.96% [at 11.6 µM] | –
47 | Cc1cc(C(=O)OC(C)C(=O)Nc2cccc(S(=O)(=O)N3CCOCC3)c2)c(C)o1 (configuration not stated) | -4.49% | –
